# Screening results (PubChem)
# STAT3 inh – IL-6 driven STAT3 reporter inhibitors, primary screen, U3A cells, luciferase, luminescence, MLSCN library; IL-6 STAT3-luciferase reporter; host cell line lacks STAT1; inhibition, % at 5.5 µM; actives 0.89% (n = 190,000);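 active means inhibition above the mean inhibition across all screened compounds plus 3 SD, cut at about 44% in these data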;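 further: 0% = DMSO only wells and 100% = 100 µM nifuroxazide control wells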
# STAT1 blocker – STAT1 signaling inhibitors, primary screen, cell-based, HTS, luciferase reporter. AID 920, 2007. NIH 3T3 STAT1-luciferase reporter, IFN-gamma, luminescence. actives 0.35% (n = 200,000). inhibition, % at 5.5 µM;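 active means inhibition above a set limit, the mean inhibition across all tested compounds plus 3 SD, cut at about 34% in these data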;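 further: 0% = IFN-gamma with DMSO and 100% = IFN-gamma with 300 µM nifuroxazide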
# HSF1 inh – HSF1 inhibitors in luciferase reporter cells, primary screen, cell-based, NIH3T3, luminescence | NIH3T3-HGL HSE-luciferase, MG132-induced, luminescence 8 h; active compounds read low | activity change, negative = inhibition, % at 7.5 µM (by protocol) | actives 0.77% (n = 300,000);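 active means more than half of replicate wells show activity change below -50%, luminescence cut by over half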;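 further: luciferase reports HSF-1 transcriptional activity via heat shock element; 0% = median of DMSO wells and -100% = zero luminescence signal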
# TRAIL sens C8 – viability loss with TRAIL in NB7+C8 cells, primary screen, TRAIL sensitizer project, cell-based, ATPlite luminescence. inhibition (viability loss, TRAIL sensitization), % at 10 µM. actives 1% (n = 360,000);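 active means compounds causing at least 50% loss of cell viability in the single-dose screen, relative to plate controls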
# PPC-1+TRAIL kill – compounds killing PPC-1 cancer cells with TRAIL present, primary screen, TRAIL potentiator project, ATPLite luminescence, uHTS; PPC-1 cells + TRAIL, ATPLite viability luminescence; cell killing (% activity), % at 4 µM or 5 µM; actives 0.41% (n = 220,000); AID 1443, 2008;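 active means cell killing above 50% in the first pass at 4 µM, then a duplicate retest at 5 µM averaging 50% or more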;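 further: plate controls were cells with TRAIL plus DMSO for no effect and medium-only wells lacking cells for full effect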
# HSP90 refold inh – HSP90 inhibitors, primary screen, cell lysate, luminescence | Heat shock protein HSP 90 (rabbit reticulocyte lysate; luciferase refolding) | Rabbit reticulocyte lysate, luciferase refolding luminescence, 3 h | AID 1789, 2009 | actives 0.91% (n = 290,000) | inhibition, % at 5.6 µM;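 active means inhibition above the screen-wide mean plus 3 SD, computed separately per campaign, cut at about 16% in these data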;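 further: 0% = DMSO wells and 100% = 60 µM geldanamycin wells; inhibitors lower the luminescence because luciferase stays unfolded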
# Numbers without * were called inactive; / = no result shown. Hits are enriched below; roughly 2.4% of the tested compounds scored in any of these assays.
SMILES,STAT3 inh,STAT1 blocker,HSF1 inh,TRAIL sens C8,PPC-1+TRAIL kill,HSP90 refold inh
C=CCSc1nnc(CNS(=O)(=O)c2ccc(C)cc2)n1C,/,/,-6,29,/,-3
Cc1oc(/C=N/NC(=O)CC2(C)OCCO2)cc1Br,0,0,-53*,2,17,-1
O=C(Cn1ncc(Cl)c(Cl)c1=O)N1CCN(Cc2ccccc2)CC1,-3,12,55,-9,19,-3
CSc1ccc(C2NN=C(c3ccccc3)S2)cc1 (centres undefined),/,/,-28,84*,/,/
Cc1sc2nc(C)n(/N=C/c3ccc(O)cc3)c(=O)c2c1C,12,4,-4,50*,-6,2
Cc1cc(/C=C\c2ccc3cc(N(C)C)ccc3[n+]2C)c(C)n1-c1ccccc1,/,/,/,60*,/,/
Cc1cc(C)cc(N2C(N)=NC(N)=NC2c2ccccc2F)c1 (centres undefined),/,/,-6,70*,/,1
CCC(=NNS(=O)(=O)c1ccc(C)cc1)c1ccc(OC)c(C)c1,/,/,/,10,/,/
CCCCn1nnnc1C(c1cc2ccccc2o1)N(Cc1ccccc1)Cc1ccccc1 (centres undefined),/,/,/,2,/,/
Cc1cc(=O)n2[nH]c(-c3ccc(F)cc3)nc2n1,8,-9,-1,51*,37,-3
COC(=O)c1ccc(NC(=S)Nc2ccccn2)cc1,10,-72,17,12,-17,2
Cc1ccc(-n2c(C)cc(/C=c3/sc4nc5ccccc5n4c3=O)c2C)cc1,63*,43*,-82*,/,-6,1
CCN1CCN(c2ccc(S(=O)(=O)N3CCCCC3)cc2NC(=O)c2ccc([N+](=O)[O-])o2)CC1,/,/,15,55*,/,/
O=C(Nc1nccs1)c1ccc(-c2ccc(F)cc2)o1,19,-33,26,54*,49,2
COc1cc(/C=C/C(=O)OCC(=O)N2CC(C)OC(C)C2)ccc1OCC#N (centres undefined),/,/,/,-4,/,/
CCCCCCn1c(=O)n2n(c1=O)C[C@]1(OC(=O)Nc3c(C)noc3C)CN(S(=O)(=O)c3ccc(C)cc3)C[C@]1(O)C2,/,/,/,17,/,/
Cn1c(SCC(=O)NCc2ccccc2)nc2ccccc21,18,4,-73*,-16,1,3
CC1(C)CC[C@]2(C(=O)n3ccnc3)CC[C@]3(C)[C@H](C(=O)C=C4[C@@]5(C)C=C(C#N)C(=O)C(C)(C)[C@@H]5CC[C@]43C)[C@@H]2C1,/,/,/,88*,/,/
COc1ccc(CNC(=O)Cc2ccc(NC(=O)C3=C(C)OCCS3)cc2)cc1,/,/,17,71*,/,1
COc1cc2c3nnc(-c4ccccc4)c-3cn(Cc3ccc(F)cc3)c2cc1OC,-2,-19,-4,3,10,-2
COc1ccc(NC(=O)CSc2nc3ccccc3cc2Cc2ccccc2)cc1,19,2,7,4,8,2
CCc1cc2c(=O)[nH]c(-c3ccccn3)nc2s1,3,-56,133,53*,60*,3
Nc1ncnc2oc(-c3ccco3)c(-c3ccco3)c12,11,-19,-53*,3,31,2
CCCCCCCCCCCCCCCC(O)C[N+](C)(C)CCO (centres undefined),/,/,/,92*,/,/
COc1ccc(-c2cc(C(=O)NC(Cc3cc4ccccc4[nH]3)C(=O)O)c(C)o2)cc1OC (centres undefined),-20,-11,-7,6,6,2
SMILES,STAT3 inh,STAT1 blocker,HSF1 inh,TRAIL sens C8,PPC-1+TRAIL kill,HSP90 refold inh
Cc1cc(=O)oc2c3c(cc(OCC(=O)N[C@@H](CC(C)C)C(=O)O)c12)OC(C)(C)CC3,/,/,-3,-2,/,1
Cc1nc(-c2ccc(Cl)cc2)sc1C1(C)CC(c2ccc(Cl)cc2)=NO1 (centres undefined),/,/,-63*,-5,/,/
CNC(=O)c1sc2nc(-c3ccc(OC)cc3)cn2c1C,-3,-71,24,14,22,9
COc1ccc(/C=N/OC(=O)Nc2ccccc2OC)cc1,33,-8,25,52*,29,5
CC1(C(=O)NS(=O)(=O)c2ccc(F)cc2F)CCN1C(=O)c1ccccc1 (centres undefined),/,/,/,-14,/,/
CC1=C(C(=O)Nc2ccc(C)cc2)C(c2ccc(C)o2)C2=C(CC(C)(C)CC2=O)N1 (centres undefined),15,0,-62*,-3,12,11
NC(Cc1ccc(F)cc1)c1csc(Nc2ccc(C(F)(F)F)cn2)n1 (centres undefined),/,/,/,22,/,/
Cc1nonc1C(=O)N/N=C/c1ccc(O)cc1O,17,-9,12,56*,/,0
COc1ccccc1NC(CC(=O)c1ccccc1)C(=O)OCC(=O)c1ccc(F)cc1 (centres undefined),24,-69,-15,68*,-5,7
Cc1cc2nc(-c3ccc(Cl)cc3)c(CC3CCCCC3)n2c(C)c1Br,/,/,/,16,/,/
CCC[C@H](CN[C@@H](CNC)[C@H](C)CC)NCCc1cc(C(F)(F)F)cc(C(F)(F)F)c1,/,/,-18,88*,/,1
O=C(Nc1ccc(C(=O)O)cc1)/C(=C\C=C\c1ccccc1)NC(=O)c1ccccc1Cl,/,/,7,54*,/,5
Cn1nc(CC(=O)NCc2ccc(F)cc2)c2ccccc2c1=O,32,15,7,20,-10,-3
CCN(CC)CCCNc1ccc(-c2nnc(-c3ccc(OCC(C)C)cc3)o2)cn1,/,/,-14,87*,/,0
COc1ccccc1S(=O)(=O)N(C)C[C@@H]1OCc2cnnn2CCCC(=O)N([C@@H](C)CO)C[C@@H]1C,/,/,/,-8,/,/
CCC(=O)Nc1nc(C)c(-c2csc(Nc3ccc(S(=O)(=O)Nc4cc(C)on4)cc3)n2)s1,-6,0,/,/,12,4
COc1ccc(-n2c(-c3ccccc3)nnc2-c2ccc(Cl)cc2)cc1,-2,2,2,10,24,-2
CCc1cccc(NC(=O)COC(=O)/C=C/c2cccs2)c1,/,/,-52*,-5,/,/
CC(=O)n1cc(N(C(=O)CCl)c2ccc(C)cc2)c2ccccc21,/,/,-2,95*,38,12
CC(N1CCOC1=O)S(=O)(=O)c1ccccc1 (centres undefined),2,2,-76*,-6,-8,3
Cc1ccc(S(=O)(=O)N2[C@@H](Cc3ccccc3)CO[C@H]2CC(=O)c2cccc3ccccc23)cc1,/,/,/,8,/,/
COc1ccc(Nc2ncnc3sc(-c4ccccc4)cc23)cc1,5,-2,-71*,-5,15,0
CCCN(CCC)C(=O)CSc1nc2ccsc2c(=O)n1NC(=O)c1ccccc1,-4,-1,-57*,4,5,-3
